Screening data from PubChem BioAssay.
MCF10A rereplic = DNA re-replication induction in MCF 10a cells; actives 2.9% (n = 350,000); MCF 10A DNA re-replication, Hoechst nuclear intensity, 48 h; Potency, µM (highest dose often 46.1 µM), most hits filed as activators; further: nearly all actives have a fitted effect of over 50% in size
KB-V1 cytotox = kills drug-selected multidrug resistant KB-V1 cells; KB-V1 MDR cells viability, CellTiter-Glo, 72 h; Potency, µM (highest dose often 46.1 µM), actives largely listed as cytotoxic; AID 1347076; actives 3.4% (n = 400,000); further: nearly all actives have a fitted effect of over 60% in size
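KB-V1 cells (P-gp-expressing MDR subline of KB-3-1) in phenol-red-free DMEM with 10% FBS were exposed to library compounds over a concentration series for 72 h at 37 degrees C. Viability read by CellTiter-Glo luminescence; concentration-effect curves fitted after normalization.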
HT1080 IDH1KD tx = HT-1080 IDH1 knockdown cell toxicity (counter line). Potency, µM (doses to about 46.1 µM), hits mostly cytotoxic. AID 686971. actives 2% (n = 360,000). HT-1080 IDH1 knockdown viability, ATP luminescence, 48 h
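HT-1080-IDH1KD cells (IDH1 knocked down), 750/well in RPMI with 5% FBS, treated with compound 48 h at 37 degrees C. Viability by CellTiter-Glo luminescence, normalised to DMSO and no-cell wells; concentration-response curves classed.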
SW480 rereplic = induces DNA re-replication in SW480 colon adenocarcinoma cells | Potency, µM (series often up to 46.1 µM), usual class: activators | actives 1.8% (n = 340,000) | SW480 DNA re-replication, Hoechst DNA content imaging, 48 h; further: nearly all actives have a fitted effect of over 55% in size
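DNA re-replication was detected as more nuclei of elevated Hoechst intensity after 48 hr exposure to compound (23 nL pinned per well of 250 cells).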
KB-3-1 tox = kills parental KB-3-1 adenocarcinoma cells | actives 1.4% (n = 400,000) | Potency, µM (top dose mostly 46.1 µM), usual class: cytotoxic | AID 1347075 | KB-3-1 viability, CellTiter-Glo ATP luminescence, 72 h; further: nearly all actives have a fitted effect of over 60% in size
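Here the drug-naive KB-3-1 line serves as comparator for MDR sub-line selectivity; cells received compound titrations, 72 h at 37 °C, then CellTiter-Glo readout.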
HT1080NT lethal = kills 2HG-producing HT-1080-NT fibrosarcoma cells. HT-1080-NT fibrosarcoma viability, CellTiter-Glo ATP luminescence, 48 h. Potency, µM (highest dose often 46.1 µM), usual class: cytotoxic. actives 1.6% (n = 360,000). AID 686970;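 further: NT is the 2HG producing partner of a matched IDH1 knockdown line; nearly all actives have a fitted effect of over 55% in size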
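Luminescent CellTiter-Glo readout after 48 hours of compound exposure at 37 degrees C defined viability of HT-1080-NT cells. Activity was normalized to DMSO wells and cell-free media wells; concentration-response curves were fitted and assigned curve classes.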
Hits are given with their value; . = inactive; ? = inconclusive; / = not tested or not shown; [ ] = another dose, or the depositor's remark. Only some compounds are listed: those with a hit (about 8% of all), similar ones and a draw of the others. The call rests on the fitted dose curve; in most records, active means well fitted curve in the direction sought with a large enough effect; inconclusive means small, poorly fitted or top-dose-only effect, or another doubt; inactive means no such curve, though single readings can be large; an effect the other way counts as inactive or inconclusive.

SMILES	MCF10A rereplic	KB-V1 cytotox	HT1080 IDH1KD tx	SW480 rereplic	KB-3-1 tox	HT1080NT lethal
Cc1cc(C)cc(NC(=O)C(c2ccccc2)N2CCN(CC(=O)NC3CC3)CC2)c1 (stereo not drawn)	.	16µM	.	.	.	.
COc1ccccc1S(=O)(=O)Cc1ccc(C(=O)NCCCN2CCN(c3ccc(F)cc3)CC2)o1	.	.	.	.	.	.
COc1ccc(Cl)cc1NC(=O)CN(C)CC(=O)Nc1ccccc1N1CCOCC1	?	?	1.2µM	5.2µM	.	1.5µM
COc1ccc(S(=O)(=O)Cc2ccc(C(=O)NCc3ccco3)o2)cc1	.	.	.	.	.	.
COc1ccc(-n2c(CCc3ccccc3)nnc2SCC(=O)NCc2ccccc2)cc1	.	.	.	.	.	.
Cc1ccc(S(=O)(=O)N(CC(=O)Nc2ccccc2C(=O)O)c2cccc(Cl)c2C)cc1	16µM	.	?	/	?	?
COc1ccc(CCN2CCC(CNC(=O)c3cnn(-c4ccc(C)cc4)c3C3CCN(C(=O)OC(C)(C)C)CC3)CC2)cc1	/	?	/	/	.	/
C/C(CC(C)(C)C1CCCCC1)=N\NC(N)=S	.	?	?	.	.	5µM
COc1ccc(CNC(=O)C(C#N)c2nc3ccccc3nc2N2CCCC2)cc1 (stereo not drawn)	12µM	.	.	?	.	.
COc1ccc(CNC(=O)c2ccc(N3CCCC3)c(NC(=O)NCc3ccc(C)cc3)c2)cc1	/	.	/	/	?	/
Cc1cc2n(n1)C(c1ccc(N(C)C)cc1)Nc1ccccc1-2 (stereo not drawn)	20.6µM	?	.	20.6µM	?	.
Cn1c2ccccc2c2cc(C(=O)NNC(=O)CCl)sc21	20.6µM	?	20.6µM	?	?	?
Cn1cc(/C=C2/SC(=O)N(c3ccccc3)C2=O)c2ccccc21	.	.	.	.	.	.
Cc1ccc(CN(c2ccc(C(=O)Nc3ccc4c(c3)OCO4)cc2)S(C)(=O)=O)cc1	.	6.5µM	.	.	.	.
CC(=O)c1sc2nc(C)c3c(c2c1N)CCCC3	18.4µM	?	.	14.6µM	?	.
O=[N+]([O-])c1ccc(N2N=C(c3ccco3)CC2c2ccccc2)cc1 (stereo not drawn)	8.2µM	.	.	?	.	.
CCOc1ccc(N2CC(c3nc4ccccc4n3CCCOc3ccccc3)CC2=O)cc1 (stereo not drawn)	/	.	/	/	.	/
O=C(NCCN1C(=O)S/C(=C\c2ccc(Cl)cc2Cl)C1=O)C1=COCCO1	13µM	?	?	?	?	?
O=C(CSc1ncc2c(n1)-c1ccccc1N(Cc1ccc(F)cc1)S2(=O)=O)NCCc1ccccc1	/	.	/	/	.	/
Cc1ccc(S(=O)(=O)N2CCCCC2)cc1C(=O)NCCc1ccccc1	.	?	.	.	.	.
O=[N+]([O-])c1cc(/C=N/n2c(-c3ccncc3)n[nH]c2=S)ccc1Cl	?	.	.	?	.	.
O=C(/C=C/c1ccccc1)c1ccccc1	?	?	21µM	?	.	16µM
CCc1ccc(Oc2c(C(F)(F)F)oc3c(CN4CCN(CC)CC4)c(O)ccc3c2=O)cc1	/	.	/	/	.	/
Cc1cc(Cl)ccc1N=c1ssnc1Cl	?	.	23µM	.[9.22 µM]	?	?
CN(CCc1ccccc1)C(=O)c1ccc(NC(=O)Cc2ccc(NC(=O)C3CCCN(C(=O)C4CC4)C3)cc2)cc1 (stereo not drawn)	.	?	.	18.4µM	?	.
SMILES	MCF10A rereplic	KB-V1 cytotox	HT1080 IDH1KD tx	SW480 rereplic	KB-3-1 tox	HT1080NT lethal
Cc1ccc(OCCN2C(=O)C(=O)c3cc(C)ccc32)cc1	7.3µM	?	?	13µM	?	.
COc1ccc(NC(=O)CN(C)C(=O)c2cn(-c3ccccc3)nc2-c2ccc(Cl)cc2)cc1	.	23µM	?	23µM	?	?
Cc1ccc(Cn2c(SCC(=O)N3CC(=O)Nc4ccccc43)nc3ccccc3c2=O)cc1	.	20.6µM	?	/	.	.
CCn1c(=N)n(CC(=O)c2ccc(Cl)c(Cl)c2)c2ccccc21	25.9µM	16.4µM	23.1µM	?	?	?
COc1ccc(N(C)C(=O)c2ccc3nc(-c4ccccc4)c(-c4ccccc4)nc3c2)cc1	?	20.6µM	.	.	?	.
COc1ccc2c(c1)c(=O)c(C(=O)c1ccc(C)c(C)c1)cn2CC(=O)Nc1ccc2c(c1)OCCO2	/	?	/	/	.	/
O=C(Nc1ccc([N+](=O)[O-])cc1)Nc1ccon1	5.8µM	6.51µM	0.731µM	?	0.581µM	1.16µM
S=C(NCc1ccco1)Nc1ccc(Cl)cc1Cl	.	18.4µM	.	.	?	.
C=CCN(CC=C)S(=O)(=O)c1ccc(NC(=S)NC(=O)Cc2ccc(OC)cc2)cc1	.	21µM	?	.	.	.
CCCCc1cc(=O)oc2c(CN3CCCC3)c(O)ccc12	.	.	.	.	.	.
CCCCC1CC2=C(C(=O)OC(C)(C)O2)C(c2cccc3ccccc23)O1 (stereo not drawn)	/	.	?	/	.	?
CCOC(=O)COc1ccc2c3c(c(=O)oc2c1C)CCC3	?	.	.	.[9.22 µM]	.	.
CC(=O)N1CCN(C(=O)/C(C#N)=C/c2ccc3c(c2)OCO3)CC1	.	.	.	.	.	.
CC(C)N(Cc1ccccc1)C(=O)COC(=O)c1ccc(O)cc1	.	.	.	.	.	.
CCOC(=O)c1c(C)c(C(=O)O)n(C)c1C	.	.	.	.	.	.
COc1cccc(C(=O)NC2CC3CCCC(C2)N3CC(=O)Nc2ccccc2C(F)(F)F)c1 (stereo not drawn)	?	.	?	16.4µM	?	?
CN(C(=O)CSc1ncnc2sccc12)C1CCCCC1	.	5.17µM	.	.	.	.
O=C(OCC(=O)N1CCOCC1)C(c1ccccc1)c1ccccc1	.	20.6µM	.	?	.	.
Cc1ccc(S(=O)(=O)Nc2ccccc2[N+](=O)[O-])cc1	/	.	.	/	.	.
O=C(NCc1ccccc1)C(c1ccc(F)cc1)N1CCN(c2ccccc2F)CC1 (stereo not drawn)	/	.	?	/	.	?
CCN(CC)c1ccc(/C=N/NC(=O)c2ccco2)cc1	4.1µM	.	2.6µM	5.8µM	3.7µM	?
S=C(Nc1ccc(Oc2ccc(NC(=S)NC3CCCCC3)cc2)cc1)NC1CCCCC1	.	16µM	.	.	?	.
Cc1ccc(C)c(NC(=O)CN(C)C(=O)CSCc2c(C)noc2C)c1	.	.	.	.	.	.
CCCOc1ccccc1C1NC(=O)NC(C)=C1C(=O)OCc1ccccc1 (stereo not drawn)	.	21µM	?	.	.	?
